Inconclusive results are not listed. Unmarked numbers belong to inactive results. Activity calls are given as the source filed them. Calls follow the shape of the dose curve; as a rule, active = well fitted cell-killing curve with a large enough effect in the repeat runs; inconclusive = weak or mixed curves, or effect the other way; inactive = no such curve, though single readings can be large or run the other way.
Assay: qHTS assay to identify small molecule agonists of the farnesoid-X-receptor (FXR) signaling pathway - cell viability counter screen (AID 743218); also: nearly all actives have a fitted effect of over 45% in size
Details: FXR-bla HEK293T viability, CellTiter-Glo luminescence, 16 h; series mostly up to 62.6 µM; viability change, negative = cytotoxic: at the top concentration
Description: U.S. Tox21 Program National Center for Advancing Translational Sciences [NCATS] NIH Chemical Genomics Center [NCGC] U.S. Environmental Protection Agency [EPA] National Institutes of Environmental Health Sciences [NIEHS] National Toxicology Program [NTP] U.S. Food and Drug Administration [FDA] Tox21 Assay Overview: The farnesoid-X-receptor (FXR), a nuclear hormone receptor, is highly expressed in liver, intestine, kidney and adrenal cortex. Natural ligands of FXR are the bile acids (Cholic acid, Chenodeoxy cholic acid etc). FXR is an important regulator of diverse metabolic pathways, including the bile acid homeostasis, lipid and glucose metabolisms. FXR regulates the expression of target genes by binding either as a monomer or as a heterodimer with the retinoid X receptor (RXR). Numerous studies have reported that FXR exerts protective function during cholestasis, diabetes, liver regeneration, and cancer. To identify compounds that activate FXR signaling, GeneBLAzer FXR-UAS-bla HEK 293T cell line (Invitrogen, Carlsbad, CA) containing a beta-lactamase reporter gene under the control of a UAS response element was used to screen the Tox21 10K compound library. The cytotoxicity of the Tox21 compound library against the FXR-bla cell line was tested in parallel by measuring the cell viability using CellTiter-Glo assay in the same wells.
Tox21 Assay Protocol Summary: FXR-bla cells were dispensed at 5000 cells/5uL/well in 1536-well black wall/clear bottom plates using a Multidrop Combi (Thermo Fisher Scientific, Waltham, MA) dispenser. After the assay plates were incubated at 37 C and 5% CO2 for 5 h, 23 nL of compounds dissolved in DMSO, positive controls or DMSO only was transferred to the assay plate by a Pintool station (Kalypsys, San Diego, CA). The assay plates were incubated at 37C for 16 h. After 1 uL of LiveBLAzerTM B/G FRET substrate was added using a Bioraptr Flying Reagent Dispenser (FRD) workstation (Beckman Coulter, Indianapolis, IN), the plates were incubated at room temperature for 2 h, and fluorescence intensity was measured by an Envision plate reader (PerkinElmer, Shelton, CT). For cell viability readout that measures cytotoxicity, 4uL/well of CellTiter-Glo reagent was added into the assay plates using a Bioraptr FRD. After 30 min incubation at room temperature, the luminescence intensity in the plates was measured using a ViewLux plate reader (PerkinElmer).
% is scaled to controls: 0 for no effect and ±100 for the full control effect; potency is read from the fitted curve at half-maximal effect.

SMILES	Potency	viability change, negative = cytotoxic
CCCCCCCCCCCCCCN(CCO)CCO	43.6 µM (active)	–
CCCC(=O)C(=O)O	–	15.2%
c1ccc2sc(SN(C3CCCCC3)C3CCCCC3)nc2c1	–	6.98% [at 81.1 µM]
CC(=O)OCC(=O)NCCCOc1cccc(CN2CCCCC2)c1	–	-4.67%
N#[N+]c1ccc2c(S(=O)(=O)[O-])cccc2c1O	–	1.29%
O=C1CCCCCCCCCCOCCCCO1	–	2.02%
CN1CCCN=C1COC(=O)C(O)(c1ccccc1)C1CCCCC1 (stereo not given)	–	5.84%
CC(=O)Nc1ccc(C)cc1C	–	3.02%
CC(CN(C)C)C(C)(O)Cc1ccc(Cl)cc1 (stereo not given)	–	-13.8%
C/C=C/C=C/C=O	–	20.9%
C=COCC(C)C	–	0% [at 81.1 µM]
O=C=Nc1ccc(Cl)c(Cl)c1	30.4 µM (active)	–
N#CCc1ccc(Cl)cc1Cl	–	8.92%
Cc1cc(O)c(C)c(C)c1O	–	-7.42%
CC(C)C(O)(c1ccc(OC(F)(F)F)cc1)c1cncnc1 (stereo not given)	–	-0.0702%
CC(C)C=O	–	1.43% [at 81.1 µM]
CCOC(=O)c1ccc(C#Cc2ccc3c(c2)C(C)(C)CCS3)nc1	–	-1.01%
CCOC(C)=O	–	5.78% [at 81.1 µM]
Cc1ccccc1N=C(N)Nc1ccccc1C	–	-11.9%
O=c1cc(-c2ccccc2)oc2ccc3ccccc3c12	8.71 µM (active)	–

SMILES	Potency	viability change, negative = cytotoxic
Cc1ccc(OC(=O)c2ccccc2O)cc1	–	-6.21%
CC(CC1c2ccccc2CCc2ccccc21)CN(C)C (stereo not given)	–	-31.9%
C=C(C)CCCC(C)CCO (stereo not given)	–	-10.9%
CCC1NC(=O)c2cc(S(N)(=O)=O)c(Cl)cc2N1 (stereo not given)	–	0.581%
C[C@H]1C[C@H](O)c2ccsc2S1(=O)=O	–	7.16%
CC(=O)c1cc2ccccc2s1	–	8.2%
CC(=O)OCCN(CCOC(C)=O)c1ccc(N=Nc2ccc([N+](=O)[O-])cc2C#N)cc1	–	-7.79%
CCCCN(CCN(CCCC)C(=O)N1CCOCC1)C(=O)N1CCOCC1	–	-14.8%
NC1[C@H]2CN(c3nc4c(cc3F)c(=O)c(C(=O)O)cn4-c3ccc(F)cc3F)C[C@@H]12 (stereo not given in full)	–	0.0643%
C[C@H]1c2cccc(O)c2C(O)=C2C(=O)[C@]3(O)C(O)=C(C(N)=O)C(=O)[C@@H](N(C)C)[C@@H]3[C@@H](O)[C@@H]21	–	-0.99%
C=CC(=O)[O-].C=CC(=O)[O-].[Zn+2]	–	0.422%
CC[N+](CC)(CCNC(=O)C(=O)NCC[N+](CC)(CC)Cc1ccccc1Cl)Cc1ccccc1Cl	–	2.34%
C=C1C[C@@]23CC[C@H]4[C@@](C)(CCC[C@@]4(C)C(=O)O[C@@H]4O[C@H](CO)[C@@H](O)[C@H](O)[C@H]4O)[C@@H]2CC[C@]1(O[C@@H]1O[C@H](CO)[C@@H](O)[C@H](O[C@@H]2O[C@H](CO)[C@@H](O)[C@H](O)[C@H]2O)[C@H]1O[C@@H]1O[C@H](CO)[C@@H](O)[C@H](O)[C@H]1O)C3	–	14.4%
C[C@@H](O)[C@H]1C(=O)N2C(C(=O)O)=C([C@H]3CCCO3)S[C@H]12	–	4.87%
CN1C(C(=O)Nc2ccccn2)=C(O)c2sccc2S1(=O)=O	–	0.416%
CCC(=O)OC	–	-11.1% [at 81.1 µM]
Oc1cccc(O)c1O	–	33.7%
COc1ccc(OC(=O)N(CC(=O)O)Cc2ccc(OCCc3nc(-c4ccccc4)oc3C)cc2)cc1	–	-12.4%
CC(=O)OCC[N+](C)(C)C	–	17%
O=c1[nH]ncc2ccccc12	–	-6.09%

Source: PubChem BioAssay (Tox21)
